Arbovirus anti: arbovirus infection inhibition. arbovirus infection cell-based antiviral screen. inhibition, % at 10 µM. actives 0.37% (n = 200,000); in the data active means inhibition above about 30%
CHOP inh: CHOP inhibition in unfolded protein response. actives 3.8% (n = 220,000). inhibition, % at 10 µM. AID 2732. CHO-K1 CHOP-promoter luciferase, tunicamycin-induced, 15-18 h;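 active means compounds that reduced the stress-induced luciferase reporter signal by more than about 70% of percent inhibition, limit read from the data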;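 further: 0% = tunicamycin plus vehicle and 100% = wells without tunicamycin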
L major viab: inhibitors of Leishmania major promastigote growth. AID 1063. actives 9% (n = 200,000). inhibition, % at 10 µM. Leishmania major promastigotes, resazurin fluorescence viability; in the data active means inhibition above about 50%;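 further: promastigotes grown with compound for 44 hours at 28 °C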
WT yeast gro inh: growth inhibition of WT yeast, mitochondrial fusion screen | mitochondrial fusion phenotypic screen, WT strain | inhibition, % at 10 µM | actives 2.1% (n = 190,000); in the data active means inhibition above about 58%; tested in S. cerevisiae
Active calls of the source: *; x = no result shown. Sampled rows, rich in hits. Any-hit rate of the full collection: about 12%.

SMILES	Arbovirus anti	CHOP inh	L major viab	WT yeast gro inh
O=C(CSCc1ccc(Cl)c(Cl)c1)Nc1c[nH]c(=O)[nH]c1=O	-5.9	-4.4	-2.1	-0.3
COc1ccc(-c2c(C(F)(F)F)oc3cc(OCC(=O)Nc4ccccc4C(F)(F)F)ccc3c2=O)cc1OC	-27.4	91.2*	0.7	-21.5
C=CCN=c1scc(-c2ccc3c(c2)NC(=O)CO3)n1/N=C(\C)c1ccccn1	-0.2	37.1	57.3*	0.7
CCCNCc1cc(OC)c(OCc2ccccc2)cc1Br	-2.9	10.8	38.0	0.6
COc1ccc(/C=N/Nc2nnc(-c3ncc[nH]3)c3ccccc23)cc1	-1.3	-11.7	-4.6	-19.1
CC(C)C(=O)Nc1cccc(NC(=S)NC(=O)c2ccc([N+](=O)[O-])cc2)c1	7.6	7.4	5.9	31.9
CSc1cccc(NC(=S)N(Cc2ccccc2)Cc2cccnc2)c1	2.9	60.7	95.9*	30.4
CC1(C)Cc2c(C#N)c(N3CCN(C(=O)c4ccccc4)CC3)nc(-c3ccco3)c2CS1	8.1	29.9	1.6	14.1
CCN(CC)S(=O)(=O)c1cccc(C(=O)N/N=C(\C)c2ccc(O)cc2O)c1	-26.0	58.7	67.9*	8.3
CCCCOC(=O)Cn1c(=N)n(CCN2CCOCC2)c2ccccc21	x	x	10.2	x
COc1ccc(NC(=O)CC(CC(=O)O)c2cc(OC)c(OC)c(OC)c2)cc1 (stereo not drawn)	x	20.2	x	x
COc1ccc(/C=C/C(=O)c2cc(F)ccc2OC(=O)c2ccccc2OC)cc1OC	-20.6	-64.1	47.8	57.4
COc1ccccc1N1CCN(C(CNC(=O)c2ccc3c(c2)OCO3)c2cccnc2)CC1 (stereo not drawn)	-7.7	-7.7	94.4*	42.1
Cc1cccnc1NC(=O)c1ccc([N+](=O)[O-])o1	-10.9	-13.4	76.5*	-3.7
COc1ccc(C(=O)/C=C/c2ccc(OC)cc2OC)c(O)c1	-1.2	-16.8	-5.4	16.4
O=C(NCCCCc1ccccc1)C12CN(Cc3ccccc3)CC1C(c1ccc([N+](=O)[O-])cc1)=NO2 (stereo not drawn)	4.8	8.4	2.6	17.5
O=C(/C(=C/O)N=Nc1ccccc1)c1cccs1	3.0	-24.0	83.5*	2.8
CC(=O)CSc1cc(-c2ccccc2)nc2ncnn12	x	-4.3	x	x
CN(c1ccccc1)S(=O)(=O)c1cccc(NC(=O)CN2CCc3ccccc3C2)c1	3.5	23.8	7.1	0.2
Cn1c(=O)c2c(nc(N/N=C/c3cccnc3)n2Cc2ccccc2)n(C)c1=O	x	12.3	x	x
CCN(CC)S(=O)(=O)c1ccc(C(=O)Nc2ccc(Cc3ccncc3)cc2)cc1	-26.8	17.5	99.1*	-0.6
COc1ccc(-c2nn(-c3ccccc3)cc2C(=O)N2CCOCC2)cc1	4.9	24.6	-3.5	6.4
COc1ccc(-c2[nH]n(-c3ccc([N+](=O)[O-])cc3)c(=O)c2C=NCc2ccccc2)cc1	-18.5	-1.7	-4.5	0.7
COc1cc(C(=O)Nc2nc(-c3ccc(F)cc3)cs2)ccc1OCC(=O)N1CCOCC1	83.3*	32.7	96.1*	6.4
CCCCNC(=O)C1(NC(=O)Nc2ccc(C)cc2)CCCCC1	6.0	14.3	-8.1	-6.8
SMILES	Arbovirus anti	CHOP inh	L major viab	WT yeast gro inh
O=S(=O)(c1ccc(NC(=S)N/N=C/c2c3ccccc3cc3ccccc23)cc1)N1CCOCC1	-2.8	-0.3	94.9*	4.9
Cc1cccc(NC(=O)/C(C#N)=C\c2cccnc2)c1	-4.2	6.1	1.2	13.1
CC(C)Nc1nc(NC(C)C)nc(SCCOC(=O)Nc2ccc(Cl)cc2Cl)n1	-6.7	52.8	3.0	65.7*
CCC[C@@H]1C[C@@]1(CCC)[C@@H](NP(=O)(c1ccccc1)c1ccccc1)c1ccc(C(=O)OC)cc1	-37.1	-3.8	28.7	68.0*
CCOC(=O)N1CCN(CCC(=O)Nc2ccc(OC(F)(F)F)cc2)CC1	4.5	7.3	91.6*	-8.1
Cn1c(CSc2nc3ccccc3n2C)nc2ccccc21	6.7	4.3	4.3	16.9
O=C(Nc1ccncc1)c1ccc(NS(=O)(=O)c2cccc(F)c2)cc1	-2.7	41.5	-0.1	-10.9
O=C(COC(=O)c1ccccn1)Nc1ncc(C(F)(F)F)cc1Cl	12.3	-0.6	-2.5	-3.2
Cc1ccc(NC(=O)CN2C(=O)NC(C)(c3ccc(Cl)cc3)C2=O)cc1S(=O)(=O)N1CCOCC1 (stereo not drawn)	-14.5	14.2	56.1*	-12.4
CC(C)(C)NC(=O)NC(=O)CN1CCN(S(=O)(=O)c2ccc3c(c2)OCCO3)CC1	x	7.5	x	x
Fc1ccc(-c2nnc(-c3ccc(Cl)cc3Cl)o2)cc1	-9.8	80.2*	-8.0	4.8
O=c1cc(CN2CCN(c3ccccc3)CC2)c2cc(O)c(-c3ccccc3)cc2o1	-14.8	-21.9	73.3*	7.3
COc1ccc(N2C(=O)CC2(C#N)c2ccc(OCc3ccccc3)cc2)cc1 (stereo not drawn)	-13.1	-11.5	68.2*	-5.6
C/C(=N\NC(=O)c1ccc([N+](=O)[O-])cc1Cl)c1ccccc1	-2.7	83.3*	5.3	5.3
